The record followed here is PubChem BioAssay (Tox21).

Each structure is given as a SMILES string. Records with an inconclusive call do not appear. Entries that show only a call come without a potency. More than one record can exist for a structure, and the calls need not agree. The source made the active and inactive calls. Calls follow the shape of the dose curve; as a rule, active = well fitted activation curve with a large enough effect in the repeat runs; inconclusive = weak or mixed curves; inactive = flat fitted curve, though single readings scatter.
Potency is read from the fitted curve at half-maximal effect.

This experiment in a line: A CellTox Green Cytotoxicity Assay to monitor cytotoxicity in HEK293 cells - 8 hour (AID 1224884). Also: nearly all actives have a fitted effect of over 35% in size. To be noted: CellTox Green fluorescence; series mostly up to 76.8 µM; cytotoxicity increase: at the top concentration. The text has this:
National Center for Advancing Translational Sciences [NCATS]
NIH Chemical Genomics Center [NCGC]
U.S. Environmental Protection Agency [EPA]
National Institutes of Environmental Health Sciences [NIEHS]
National Toxicology Program [NTP]
Cell-based models are critical for drug discovery. Determining the natural cytotoxic effects resulting from test compounds is an essential research activity. A CellTox Green Cytotoxicity Assay to monitor cytotoxicity in real time of continues cell culture during 40 hours of the compound treatment was used to screen Tox21 10K library compounds in Hek293 cells. CellTox Green Cytotoxicity Assay is a nonlytic, homogeneous, biofluorescent method to measure cytotoxicity in cell culture after experimental manipulation. The assay system uses a proprietary asymmetric cyanine dye that is excluded from viable cells but preferentially stains the dead cell's DNA. […] Viable cells produce no appreciable increases in fluorescence. Therefore, the fluorescence signal produced by the binding interaction with dead cell DNA is proportional to cytotoxicity.
The mixture of Hek293 cell suspension and reagents were dispensed at 600cells/6 ul/well in 1536-well tissue culture treated black solid bottom plates using a Multidrop dispenser. After the assay plates were incubated at a 37 C/5% CO2 incubator for 5 hours, 23 nL of compounds dissolved in DMSO, positive and negative controls was transferred to the assay plate by a pintool work station. The plates were incubated at 37 C for 40 hours. The fluorescence intensity were measured at 0h, 8h, 16h, 24h, 32h and 40h time points using ViewLux plate reader during compound treatment.
Take `C=CN1CCCC1=O`: the Potency entry is “inactive”.
For `CCCOCCO`, the Potency result is “inactive”.
For `CC(=O)[C@@]1(O)CC[C@H]2[C@@H]3C[C@H](C)C4=CC(=O)C=C[C@]4(C)[C@@]3(F)[C@@H](O)C[C@@]21C`, the Potency entry was “inactive”.
Still for that read-out and setting: the value for `C=C[C@H]1CN2CC[C@H]1C[C@H]2[C@H](O)c1ccnc2ccc(OC)cc12` was “inactive”.
Consider `Cc1ccc(C(C)(C)C)cc1`, for which the Potency entry is “inactive”.
As for `CC(=O)O[C@]1(C(C)=O)CC[C@H]2[C@@H]3C=C(Cl)C4=CC(=O)CC[C@]4(C)[C@H]3CC[C@@]21C`, the Potency result is “inactive”.
Regarding `O=C1CCc2ccccc2O1`, the Potency entry is “inactive”.
As to `CN1CCOCC1`, the Potency result was “inactive”.
In the case of `C=C[C@@]1(C)CC(=O)[C@]2(O)[C@@]3(C)[C@@H](O)CCC(C)(C)[C@@H]3[C@H](O)[C@H](OC(C)=O)[C@@]2(C)O1`, the Potency result was “inactive”.
Still for that read-out and setting: in the case of `CC1=CC(C)(C)Nc2ccccc21` it was “inactive”.
With `COCCOCCOCCO`, the Potency result was “inactive”.
The same measure, in the same setting: the value for `CC/C(=C(/CC)c1ccc(O)cc1)c1ccc(O)cc1` was “inactive”.
On the same count and under the same terms, the value for `CC(C)=CCO` was “inactive”; that for `O=C(O)COCCN1CCN(C(c2ccccc2)c2ccc(Cl)cc2)CC1` (stereo not given) was “inactive”.
Consider `Nc1cc([N+](=O)[O-])ccc1C(=O)O`, for which the “cytotoxicity increase” value is -9.11% (inactive).
In the case of `Clc1ccc(Sc2cc(Cl)c(Cl)cc2Cl)cc1`, the Potency result was “inactive”.
The same measure, in the same setting: in the case of `CC1(C)OC(=O)NC1=O` it was “inactive”; in that of `OCCNCCO`, “inactive”; in that of `c1ccc2c(c1)[nH]c1ccccc12`, “inactive”.
`COC(=O)C(C)Oc1ccc(Oc2ncc(C(F)(F)F)cc2Cl)cc1` (stereo not given): the Potency entry is “inactive”.
On the same count and under the same terms, the value for `O=C(O)CCCC(=O)O` was “inactive”.
`OC[C@H]1O[C@@H]2O[C@H]3[C@H](O)[C@@H](O)[C@@H](O[C@H]4[C@H](O)[C@@H](O)[C@@H](O[C@H]5[C@H](O)[C@@H](O)[C@@H](O[C@H]6[C@H](O)[C@@H](O)[C@@H](O[C@H]7[C@H](O)[C@@H](O)[C@@H](O[C@H]1[C@H](O)[C@H]2O)O[C@@H]7CO)O[C@@H]6CO)O[C@@H]5CO)O[C@@H]4CO)O[C@@H]3CO`: the Potency entry is “inactive”.
On the same count and under the same terms, in the case of `O=C1OC2(c3ccccc31)c1cc(I)c(O)c(I)c1Oc1c2cc(I)c(O)c1I` it was 13.3 µM (active) [middle of 4 runs]; in that of `c1ccc2c(c1)ccc1ncccc12`, “inactive”.
On the same count and under the same terms, the value for `O=C(O)c1cc(=O)[nH]c(=O)[nH]1` was “inactive”; that for `Cc1ccc(/C(=C\CN2CCCC2)c2ccccn2)cc1` was “inactive”; that for `O=Cc1ccccc1C=O` was “inactive”.
As to `CC(C)(C)c1cccc(C(C)(C)C)c1O`, the “cytotoxicity increase” value is -2.15% (inactive).
In the case of `CC1(C)C(C=C(Cl)Cl)C1C(=O)OCc1cccc(Oc2ccccc2)c1` (stereo not given), the Potency result was “inactive”.
Take `NCCS(=O)(=O)O`: the Potency result is “inactive”.
The same measure, in the same setting: in the case of `C1COCCN1` it was “inactive”.
On to `C[C@]12CC[C@@H]3c4ccc(O)cc4CC[C@H]3[C@@H]1CC[C@H]2O`, for which the “cytotoxicity increase” value is -1.31% (inactive).
Take `CCCCCCCCCCC(CO)CCCCCCCC` (stereo not given): the Potency result was “inactive”.
The same measure, in the same setting: the value for `C=C1C[C@H]2[C@@H]3C=C(C)C4=CC(=O)CC[C@]4(C)[C@H]3CC[C@]2(C)[C@@]1(OC(C)=O)C(C)=O` was “inactive”.
`CN(C)CCCN1c2ccccc2Sc2ccc(Cl)cc21`: the Potency is 54.9 µM (active) and inactive.
Same read-out and setting: in the case of `Nc1cc(Cl)c(N)c(Cl)c1` it was “inactive”; in that of `CC(=O)[C@H]1CC[C@H]2[C@@H]3CC=C4C[C@@H](O)CC[C@]4(C)[C@H]3CC[C@]12C`, “inactive”.
Same read-out and setting: in the case of `[O-]/[N+](=N\O)c1ccccc1` it was “inactive”.
Same read-out and setting: the value for `C=CC(=O)OCCCC` was “inactive”; that for `C=C[C@H]1CN2CC[C@H]1C[C@@H]2[C@@H](O)c1ccnc2ccc(OC)cc12` was “inactive”.
